Experimental data: PubChem BioAssay AID651860 (Broad Institute, 2012)
Entries with a potency or affinity are not part of this list. Calls of active or inactive are those of the source.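 Rule for the calls: active = compounds lowering HepG2 cell ATP luminescence with a fitted half-maximal concentration at most twice the top tested dose; inconclusive = flat fit with 30 to 70 percent signal loss, or poor fit; inactive = the rest.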

test: liver cell line viability loss – HepG2, luminescence plate reader, powder samples, set 2, cytotoxicity control, dose response (AID 651860); conditions: CellTiter-Glo ATP luminescence, 48 h; series mostly up to 26 µM

Row | SMILES | outcome
1 | O=C(O)[C@H]1CCCC[C@H]1C(=O)N1CCc2ccccc2[C@H]1CNS(=O)(=O)c1ccccc1 | inactive
2 | Cc1ccc(S(=O)(=O)NNc2nc(C(C(=O)OC(C)C)C(=O)C(F)(F)F)nc3ccccc23)cc1 (centres undefined) | inactive
3 | O=C(O)C1CCCCC1C(=O)N1CCc2ccccc2[C@H]1C(=O)NC12CC3CC(CC(C3)C1)C2 (some centres undefined) | inactive
4 | Cc1cc(C)c(S(=O)(=O)Nc2cc(C(C(=O)OCc3ccccc3)C(=O)OCc3ccccc3)c(O)c3ccccc23)c(C)c1 | inactive
5 | NC(=O)c1ccccc1C(=O)NC[C@@H]1c2ccccc2CCN1C(=O)[C@@H]1CCCC[C@@H]1C(=O)O | inactive
6 | O=C(NC[C@@H]1c2ccccc2CCN1C(=O)[C@@H]1CCCC[C@@H]1C(=O)O)c1ccccc1CO | inactive
7 | CCOC(=O)Cc1nc(NS(=O)(=O)c2c(C)cc(C)cc2C)c2ccccc2n1 | inactive
8 | O=C(O)CC(=O)N1CCc2ccccc2C1CN1C(=O)c2ccccc2C1=O (centres undefined) | inactive
9 | O=C(O)/C=C\C(=O)N1CCc2ccccc2C1CN1C(=O)c2ccccc2C1=O (centres undefined) | inactive
10 | O=C(O)C1CCCCC1C(=O)N1CCc2ccccc2C1CN1Cc2ccccc2C1=O (centres undefined) | inactive
11 | CC(C)CNc1nc(NS(=O)(=O)c2ccccc2)c2ccccc2n1 | inactive
12 | O=C(Oc1cc(CN2C(=O)c3ccccc3C2=O)c2ccccc2[n+]1[O-])c1cccc(Cl)c1 | inactive
13 | O=C(NC[C@@H]1c2ccccc2CCN1C(=O)[C@@H]1CCCC[C@@H]1C(=O)O)c1ccc(CCl)cc1 | inactive
14 | Cc1cc(C)c(S(=O)(=O)Nc2ncnc3ccccc23)c(C)c1 | inactive
15 | COC(=O)CNc1nc(NS(=O)(=O)c2c(C)cc(C)cc2C)c2ccccc2n1 | inactive
16 | O=C(O)[C@H]1CCCC[C@H]1C(=O)N1CCc2ccccc2C1CCN1C(=O)c2ccccc2C1=O (some centres undefined) | inactive
17 | COC(=O)C(C(=O)OC)c1cc(NS(=O)(=O)c2c(C)cc(C)cc2C)c2ccccc2c1O | inactive

Row | SMILES | outcome
18 | O=C(O)[C@@H]1CCCN1C(=O)N1CCc2ccccc2[C@H]1CN1C(=O)c2ccccc2C1=O | inactive
19 | COC(=O)[C@H]1CCCC[C@H]1C(=O)N1CCc2ccccc2[C@H]1CN1C(=O)c2ccccc2C1=O | inactive
20 | CCOC(=O)C(C(=O)OCC)c1cc(CNS(=O)(=O)c2ccc(C)cc2C)c2ccccc2n1 | inactive
21 | COC(=O)[C@@H]1CCCC[C@@H]1C(=O)N1CCc2ccccc2[C@H]1CN1C(=O)c2ccccc2C1=O | inactive
22 | O=C(O)c1ccccc1C(=O)NC[C@@H]1c2ccccc2CCN1C(=O)[C@@H]1CCCC[C@@H]1C(=O)O | inactive
23 | Cc1ccc(S(=O)(=O)NC[C@@H]2c3ccccc3CCN2C(=O)[C@@H]2CCCC[C@@H]2C(=O)O)c(C)c1 | inactive
24 | COC(=O)C1CCCCC1C(=O)N1CCc2ccccc2C1CN1C(=O)c2ccccc2C1=O (centres undefined) | inactive
25 | O=C(O)c1ccccc1C(=O)N1CCc2ccccc2C1CN1C(=O)c2ccccc2C1=O (centres undefined) | inactive
26 | C=CC(=O)NC[C@@H]1c2ccccc2CCN1C(=O)[C@@H]1CCCC[C@@H]1C(=O)O | inactive
27 | CCOC(=O)C(C(=O)OCC)c1cc(CN2C(=O)c3ccccc3C2=O)c2ccccc2n1 | inactive
28 | O=C(NCCc1ccccc1)c1ccccc1C(=O)NC[C@@H]1c2ccccc2CCN1C(=O)C1CCCCC1C(=O)O (some centres undefined) | inactive
29 | O=C(NCCO)c1ccccc1C(=O)NC[C@@H]1c2ccccc2CCN1C(=O)C1CCCCC1C(=O)O (some centres undefined) | inactive
30 | O=C(O)C1CCCCC1C(=O)N1CCc2ccccc2[C@H]1C(=O)NCCc1ccccc1 (some centres undefined) | inactive
31 | CC(=O)Nc1cc(NS(=O)(=O)c2c(C)cc(C)cc2C)c2ccccc2c1O | inactive
32 | O=C1c2ccccc2C(=O)N1C[C@@H]1c2ccccc2CCN1C(=O)C1CCCCC1 | inactive
33 | O=C(O)CCC(=O)N1CCc2ccccc2C1CN1C(=O)c2ccccc2C1=O (centres undefined) | inactive
34 | Cc1cc(C)c(S(=O)(=O)Nc2nc(NCCO)nc3ccccc23)c(C)c1 | inactive
